GLS inh – blocks human kidney-isoform glutaminase activity; GLS enzymatic activity, qHTS titration; Potency, µM (series often up to 45.5 µM), actives largely listed as inhibitors; 410,000 tested, 0.21% active; AID 624170
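Compounds were pin-transferred onto hKGA, after which L-glutamine (1 mM solution) and a detection mix of glutamate oxidase, HRP and Amplex Red were added. Initial and 30 min RT fluorescence reads were collected.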
KAT2A inh – inhibitors of human GCN5L2 histone acetyltransferase. GCN5L2 HAT assay, ThioGlo1 CoA-SH fluorescence. Potency, µM (series often up to 58.9 µM), usual class: inhibitors. 390,000 tested, 0.21% active. AID 504327
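Free CoA generated was detected with ThioGlo1 (50uM) fluorescence at Ex340nm/Em540nm, read immediately and after 20 min at room temperature. Enzyme, 20 nM in HEPES pH 7.5 buffer, saw compounds 15 min before adding 75uM H3(1-25) peptide and 70uM acetyl-CoA.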
PI4K2A inh – PI4K2A (human) kinase inhibition | 420,000 tested, 0.13% active | purified PI4K2A, ADP-Glo luminescence, 1 h; active compounds read low | Q9BTU6 | activity change, negative = inhibition, % at 76.9 µM | AID 1346378; in the data active means activity change below about -50%; inconclusive means mostly about -30% to -49%
Target sequence (Q9BTU6 whole entry, looked up): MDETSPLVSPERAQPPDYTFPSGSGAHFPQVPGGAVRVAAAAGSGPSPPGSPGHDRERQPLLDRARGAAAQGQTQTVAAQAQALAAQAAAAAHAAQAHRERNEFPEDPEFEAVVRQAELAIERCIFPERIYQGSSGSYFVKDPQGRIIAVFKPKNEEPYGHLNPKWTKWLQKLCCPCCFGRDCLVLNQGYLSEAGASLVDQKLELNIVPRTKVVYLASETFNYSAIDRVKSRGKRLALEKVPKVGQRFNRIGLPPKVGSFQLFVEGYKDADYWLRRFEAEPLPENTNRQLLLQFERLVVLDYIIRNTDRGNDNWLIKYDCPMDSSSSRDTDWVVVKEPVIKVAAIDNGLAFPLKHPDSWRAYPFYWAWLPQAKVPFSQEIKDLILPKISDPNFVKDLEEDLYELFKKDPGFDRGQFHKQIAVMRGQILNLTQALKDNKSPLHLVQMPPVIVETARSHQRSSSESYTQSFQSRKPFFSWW
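PI4K2A activity was measured by ADP-Glo luminescence: enzyme (4 ug/mL stock) and phosphatidylinositol (1.2 mM stock) in Tris pH 7.5/MgCl2/EGTA/Triton X-100 buffer were reacted with ATP (300 microM stock) for one hour at ambient temperature.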
PLK1 PBD block – inhibitors of human PLK1 polo-box domain binding; P53350; Plk1 PBD binding of FITC phosphopeptide, fluorescence polarization; Potency, µM, usual class: inhibitors; 360,000 tested, 2.8% active; further: series mostly up to about 57 µM; nearly all actives have a fitted effect of over 65% in size
VDR inh – blocks the human vitamin D receptor | P11473 | VDR-SRC2-3 peptide fluorescence polarization, 2 h | Potency, µM, hits mostly inhibitors | 400,000 tested, 0.93% active
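Inhibition of the VDR/SRC2-3 peptide interaction is quantified by fluorescence polarization. Compounds (23 nl, pintool) incubate with the reagents for 2 hours at ambient room temperature.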
Hits are given with their value; . = inactive; ? = inconclusive; / = no result given. Compounds with a hit are over-represented: about 3.1% of the library has one in this group of screens. Unless noted, the call rests on the fitted dose curve; in most records, active means well fitted curve in the direction sought with a large enough effect; inconclusive means small, poorly fitted or top-dose-only effect, or another doubt; inactive means no such curve, though single readings can be large; an effect the other way counts as inactive or inconclusive.

SMILES	GLS inh	KAT2A inh	PI4K2A inh	PLK1 PBD block	VDR inh
Cc1csc(SCc2nnc(-c3ccccc3Br)o2)n1	.	.	.	.	.
N#Cc1cccc(NC(=O)C2CCN(c3cnccn3)CC2)c1	.	.	.	/	.
O=[N+]([O-])c1cc(Cl)ccc1N1CCOCC1	.	.	.	.	.
O=C(C1CCCO1)N1CCN(C(=S)Nc2ccc(Br)cc2)CC1 (stereo unspecified)	.	.	.	.	.
COc1cccc(/C=C2\N=C(C3CCCCC3)OC2=O)c1OC	.	.	.	.	32µM
COc1ccc(CCNC(=O)/C=C/c2ccco2)cc1OC	.	.	.	.	.
Cc1ccc(NC(=S)NNC(=S)Nc2ccc(C)cc2)cc1	.	/	.	?	79.4µM
CCOC(=O)C(=O)Nc1sc(C(=O)N(CC)CC)c(C)c1C#N	.	.	.	.	.
COc1ccc(CN2CN3Cc4ccc(C)cc4C3CS2(=O)=O)cc1 (stereo unspecified)	/	/	.	/	/
O=Cc1ccc(O)c(O)c1O	/	/	.	/	/
O=C1N(CCCO)CCC12CCCCC2	/	/	.	/	/
Cc1nc2c(C(=O)NCc3ccccc3)cnn2c(C)c1Cc1ccc(F)cc1	13µM	.	.	/	.
CC1=NN(Cc2ccccc2)C(=O)C1C(c1ccccc1)C(C#N)C#N (stereo unspecified)	.	.	.	24µM	?
Cc1ccc(NS(=O)(=O)c2cc(N)ccc2Cl)c(C)c1	.	.	.	23.8µM	.
CSc1ccc(N/N=C(/C#N)S(=O)(=O)C(C)(C)C)cc1	.	.	.	21.2µM	.
CCOC(=O)c1cnc(SSc2ncc(C(=O)OCC)c(N)n2)nc1N	.	?	.	1.06µM	?
CCCn1c(SCC(=O)N2CCCCC2)nnc1-c1ccccn1	/	.	/	/	/
O=S1(=O)c2ccc(N3CCC[C@@H]3CO)cc2O[C@H]2CCN1C2	/	/	.	/	/
CCc1cccc(CC)c1NC(=O)C(CC)n1nc(C)n2c(cc3cc(C)ccc32)c1=O (stereo unspecified)	.	.	.	/	.
COC(=O)C1CN(Cc2ccccc2)CCS(=O)(=O)N1Cc1cn(Cc2cccc(Cl)c2)nn1 (stereo unspecified)	/	/	.	/	/
CCOC(=O)c1c(NC(=O)/C=C/C(=O)O)sc(C)c1-c1ccc(Cl)cc1	.	.	.	.	40µM
C[C@@](Cc1ccccc1)(C(=O)O)N1C(=O)c2ccc(C(=O)O)cc2C1=O	/	.	/	/	/
COc1ccc(-c2nc3ccccn3c2Nc2ccccc2C)cc1	/	/	/	/	.
COc1cc2c(cc1OC)C1N(CC2)C(=O)CCC12C(=O)CCCC2=O (stereo unspecified)	/	/	/	/	70.8µM
c1ccc(CNc2ncnc3ccc(-c4cccnc4)cc23)cc1	/	?	/	/	28µM
SMILES	GLS inh	KAT2A inh	PI4K2A inh	PLK1 PBD block	VDR inh
CCOc1c2c(c(-c3ccc4c(c3)OCO4)c3cc(OC)c(OC)cc13)C(=O)OC2	/	/	/	/	.
CCN1C(=NCc2cc(OC)c(OC)c(OC)c2)N[C@@H](c2cccc(F)c2)C(C(=O)OC)=C1C	/	.	/	/	/
Cc1ccc(C)n1-c1ccc(C(=O)NN)cc1	?	.	-82	3µM	?
CC1CCCCC1N(C(=O)c1cc(C2CC2)on1)C1CCCCC1 (stereo unspecified)	/	/	.	/	/
C[n+]1ccc(/C=C/c2ccc(Br)cc2)cc1	.	.	.	.	.
Cc1ccc(NC(=O)C(=Cc2ccc(C(=O)O)cc2)C(=O)Nc2ccc(C)cc2C)c(C)c1	.	.	?	.	25µM
FC(F)(F)c1cc(NC(=S)NC(c2ccccc2)c2ccccc2)cc(C(F)(F)F)c1	/	/	/	/	.
Cc1cccc(-n2c(=S)[nH]c3sc4c(c3c2=O)CCc2ccccc2-4)c1	10µM	?	.	3µM	?
COc1ccc(N2C(=O)CC(Sc3nc(C)c4c(n3)CCCC4)C2=O)cc1 (stereo unspecified)	.	.	.	.	.
S=c1[nH]nc(C2CCCCC2)n1/N=C/c1ccc(Br)cc1	.	.	.	?	.
O=C(CSc1nncc2ccccc12)Nc1cccc(C(=O)O)c1	.	.	.	19µM	.
COc1cc(C)c(-c2[nH]ncc2-c2csc(C)n2)c(O)c1	.	.	.	29.9µM	.
CC1=NNC(=O)C1C(c1ccc(Cl)cc1)C(C#N)C#N (stereo unspecified)	?	.	.	21µM	79µM
C/C(N)=C(/C#N)C(=O)CSc1nc2ccccc2c(=O)n1-c1ccccc1C	.	.	.	.	.
CCOc1ccc(NC(=O)CN2CCN(C3CCCCC3)C(=O)C2=O)cc1	.	.	.	/	.
CC(=O)c1ccc(Nc2c3ccccc3cc3occc23)cc1	/	.	/	/	.
O=[N+]([O-])c1cccc(-c2ccc(C(=S)N3CCN(c4ccccc4)CC3)o2)c1	.	.	.	12µM	?
O=c1oc2cc(O)ccc2cc1-c1nc2ccccc2o1	.	/	.	10.6µM	/
Cc1ccc(NC(=O)CN(C)Cc2cc(=O)n3ccsc3n2)cc1	.	.	.	.	.
COc1ccc(C(=O)Nc2nc(-c3ccccn3)cs2)cc1S(=O)(=O)N1CCOCC1	.	.	.	24µM	?
O=C1NC(=O)C2(COC(c3ccncc3)OC2)S1 (stereo unspecified)	.	.	.	.	.
O=C(CN(Cc1ccco1)C(=O)CNS(=O)(=O)c1ccc(Cl)cc1)NCc1ccc(F)cc1	.	/	.	27µM	.
CCn1nnnc1NCc1ccc(N2CCCC2)cc1	.	.	.	3.77µM	?
COC(=O)c1ccc(Oc2cc(C)nc(Cl)n2)cc1	.	.	.	.	.
COc1ccc(C(=O)N/N=C/c2ccc(N3CCOCC3)s2)cc1OC	.	.	.	.	.
SMILES	GLS inh	KAT2A inh	PI4K2A inh	PLK1 PBD block	VDR inh
CN1CCN(c2ncc3nc(-c4cc(F)cc(F)c4)c(=O)n(CCC#N)c3n2)CC1	/	25.1µM	/	/	22.4µM
COc1c(Br)cc(Br)cc1/C=N/n1c(C)nnc1C	.	.	.	27µM	?
O=c1[nH]c2ccccc2c(O)c1-[n+]1ccccc1	.	.	.	.	.
C/C(=N/NS(=O)(=O)c1cc(C)ccc1C)c1ccncc1	.	.	.	15µM	?
CCOC(=O)C(NC(=O)c1ccccc1)=C(C)C	.	.	.	.	.
CC(=O)Nc1cccc(/C(C)=N/Nc2ccc(S(=O)(=O)Nc3ccccc3C(=O)O)cc2[N+](=O)[O-])c1	?	/	.	23.8µM	?

Assay outcomes: PubChem BioAssay, National Center for Advancing Translational Sciences (NCATS)
